The nature of assay [1]: binders of probe aFSTL3 on microarray, primary screen, stem cell growth factor project, biochemical, small-molecule microarray, fluorescence 635/667 (AID 1064).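 Further: measures binding of the biotinylated anti-FSTL3 antibody to printed compounds.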 Conditions: higher = more signal.
Assay [2] in a line: binders from COS7 lysate, DM2A8 probe, primary screen, torsin A project, cell lysate, small-molecule microarray, fluorescence 635/667 (AID 1065). Conditions: higher = more signal, COS7 lysate expressing mutant human TOR1A.
The nature of assay [3]: binders of probe aFGF2 on microarray, primary screen, stem cell growth factor project, biochemical, small-molecule microarray, fluorescence 635/667 (AID 1067).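 Further: measures binding of biotinylated aFGF2 protein to printed compounds on slides; z-score merges feature fluorescence and signal-to-noise across triplicate slides.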 Particulars: higher = more signal.
A short description of assay [4]: binders of probe aFGF10 on microarray, primary screen, stem cell growth factor project, biochemical, small-molecule microarray, fluorescence 635/667 (AID 1071).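 Further: score merges 667 nm spot intensity and signal to noise from triplicate slides.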 Conditions: higher = more signal.
The target in assay [5] is Neurogenic locus notch homolog protein 2 (Homo sapiens) (UniProt Q04721). The assay is described as follows: Notch2 binders on small-molecule microarrays, primary screen, biochemical, small-molecule microarray, 635 nm fluorescence, stem cell growth factors (AID 1073). Conditions: Notch2 binding, higher = more signal.
Neurogenic locus notch homolog protein 2 (Homo sapiens), sequence (Q04721 whole entry, looked up, canonical isoform): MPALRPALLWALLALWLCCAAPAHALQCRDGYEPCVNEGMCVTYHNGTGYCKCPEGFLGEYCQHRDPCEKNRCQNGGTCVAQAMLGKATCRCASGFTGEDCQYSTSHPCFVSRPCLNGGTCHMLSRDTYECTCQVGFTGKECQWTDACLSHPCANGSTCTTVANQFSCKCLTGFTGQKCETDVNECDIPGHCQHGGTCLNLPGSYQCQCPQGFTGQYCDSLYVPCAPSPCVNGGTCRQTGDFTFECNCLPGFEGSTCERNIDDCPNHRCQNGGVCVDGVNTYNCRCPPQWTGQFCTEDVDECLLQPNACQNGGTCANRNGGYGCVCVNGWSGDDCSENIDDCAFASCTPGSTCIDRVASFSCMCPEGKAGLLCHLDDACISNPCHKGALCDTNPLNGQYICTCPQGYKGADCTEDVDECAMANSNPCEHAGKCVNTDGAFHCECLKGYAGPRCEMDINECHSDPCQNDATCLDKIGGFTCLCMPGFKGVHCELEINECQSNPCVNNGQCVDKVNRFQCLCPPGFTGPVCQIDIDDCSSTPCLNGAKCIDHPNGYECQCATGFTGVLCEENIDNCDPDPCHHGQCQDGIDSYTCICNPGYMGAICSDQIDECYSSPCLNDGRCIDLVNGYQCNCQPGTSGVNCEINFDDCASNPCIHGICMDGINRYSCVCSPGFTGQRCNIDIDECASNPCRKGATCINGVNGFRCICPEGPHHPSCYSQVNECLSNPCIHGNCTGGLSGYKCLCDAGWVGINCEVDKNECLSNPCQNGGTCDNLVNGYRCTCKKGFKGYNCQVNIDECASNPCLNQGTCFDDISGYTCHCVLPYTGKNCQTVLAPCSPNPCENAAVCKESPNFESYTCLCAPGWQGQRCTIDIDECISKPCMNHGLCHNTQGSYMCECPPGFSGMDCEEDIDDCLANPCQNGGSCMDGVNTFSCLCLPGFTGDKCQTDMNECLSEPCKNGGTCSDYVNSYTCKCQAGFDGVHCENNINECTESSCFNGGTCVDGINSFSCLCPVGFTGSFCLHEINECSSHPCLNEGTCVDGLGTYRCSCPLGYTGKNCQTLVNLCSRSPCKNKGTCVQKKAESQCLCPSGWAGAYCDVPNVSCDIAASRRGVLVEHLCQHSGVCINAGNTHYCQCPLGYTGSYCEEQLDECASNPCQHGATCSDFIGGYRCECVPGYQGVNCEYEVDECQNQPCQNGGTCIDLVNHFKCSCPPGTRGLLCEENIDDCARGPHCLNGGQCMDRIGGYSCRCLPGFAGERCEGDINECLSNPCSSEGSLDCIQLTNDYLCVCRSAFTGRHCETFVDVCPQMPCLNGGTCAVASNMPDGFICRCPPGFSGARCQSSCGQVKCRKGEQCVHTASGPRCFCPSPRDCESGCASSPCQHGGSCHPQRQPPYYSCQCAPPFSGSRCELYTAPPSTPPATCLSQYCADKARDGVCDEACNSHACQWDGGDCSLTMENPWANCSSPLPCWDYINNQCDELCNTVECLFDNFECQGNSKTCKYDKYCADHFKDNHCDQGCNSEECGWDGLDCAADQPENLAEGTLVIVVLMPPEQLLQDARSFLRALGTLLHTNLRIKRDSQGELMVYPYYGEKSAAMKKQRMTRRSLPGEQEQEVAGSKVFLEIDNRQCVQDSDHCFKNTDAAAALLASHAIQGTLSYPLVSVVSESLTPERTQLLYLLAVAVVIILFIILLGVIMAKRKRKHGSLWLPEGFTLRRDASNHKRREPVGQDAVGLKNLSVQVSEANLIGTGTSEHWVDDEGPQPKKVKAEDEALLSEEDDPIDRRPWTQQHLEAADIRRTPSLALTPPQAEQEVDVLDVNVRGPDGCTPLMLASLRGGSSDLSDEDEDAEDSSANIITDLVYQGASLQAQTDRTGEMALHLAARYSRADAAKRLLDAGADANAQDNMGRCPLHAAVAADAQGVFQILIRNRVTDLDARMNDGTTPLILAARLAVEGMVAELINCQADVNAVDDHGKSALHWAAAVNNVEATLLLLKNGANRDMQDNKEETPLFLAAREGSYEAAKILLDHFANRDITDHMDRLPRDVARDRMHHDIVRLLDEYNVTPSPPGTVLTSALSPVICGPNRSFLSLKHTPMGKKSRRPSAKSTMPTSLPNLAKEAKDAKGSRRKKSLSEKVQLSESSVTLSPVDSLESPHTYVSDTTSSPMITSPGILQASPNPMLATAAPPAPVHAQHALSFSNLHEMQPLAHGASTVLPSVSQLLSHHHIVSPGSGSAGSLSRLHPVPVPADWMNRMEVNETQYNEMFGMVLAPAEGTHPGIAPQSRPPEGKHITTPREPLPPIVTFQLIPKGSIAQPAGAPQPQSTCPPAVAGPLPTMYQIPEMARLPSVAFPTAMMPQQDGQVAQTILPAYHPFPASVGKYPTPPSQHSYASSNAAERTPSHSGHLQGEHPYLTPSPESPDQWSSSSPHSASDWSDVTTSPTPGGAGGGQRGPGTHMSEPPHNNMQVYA
The target in assay [6] is Pro-neuregulin-1, membrane-bound isoform (Homo sapiens) (UniProt Q02297). Briefly: NRG1 binders on small-molecule microarrays, primary screen, psychiatric disease protein project, biochemical, small-molecule microarray, fluorescence 635/667 (AID 1075).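 Further: score combines 667 nm spot fluorescence with signal to noise.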 Conditions: NRG1 binding, 635 nm fluorescence, higher = more signal.
Assay [7] concerns Neuregulin-1 EGF-like domain. The assay is described as follows: binders of neuregulin-1 EGF-like domain, primary screen, biochemical, small-molecule microarray, 635 nm fluorescence (AID 1081).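 Further: binding of the protein to compounds printed on small-molecule microarray slides.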 Particulars: small-molecule microarray binding, higher = more signal.
Assay [8] can be described thus: FRG1 promoter luciferase signal modulators, primary screen, FRG1 inhibition for FSHD, cell-based, C2C12 myotubes, firefly/Renilla luciferase, luminescence (AID 1084). Particulars: higher = more signal, called active from +8 up or from −8 down.
A short description of assay [9]: binders of probe aFST on microarray, primary screen, stem cell growth factor project, biochemical, small-molecule microarray, fluorescence 635/667 (AID 1086).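 Further: score merges 667 nm fluorescence with signal-to-noise of each printed compound spot.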 Conditions: higher = more signal.
Assay [10] in a line: binders of probe aHhip on microarray, primary screen, stem cell growth factor project, biochemical, small-molecule microarray, fluorescence 635/667 (AID 1087).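 Further: score merges spot fluorescence at 667nm with spot signal to noise ratio.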 Conditions: higher = more signal.
Assay [11] deals with PRMT1 (protein arginine N-methyltransferase 1). Briefly: PRMT1 binders on small-molecule microarrays, primary screen, biochemical, small-molecule microarray, 635 nm fluorescence (AID 1088).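 Further: binding of Prmt1 protein to compounds spotted on small-molecule microarray slides.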 Conditions: small-molecule microarray binding, higher = more signal.
A short description of assay [12]: yeast growth modulation, basal conditions, primary screen, YJM789 clinical isolate, OD600, 24 h (AID 1089).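 Further: growth of clinical yeast isolate S. cerevisiae YJM 789 seeded 1000 cells per well; test concentration not given here.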 Particulars: S. cerevisiae YJM789 growth, higher = more signal, called active from +8 up or from −8 down.
Assay [13] in a line: fission yeast growth modulation, primary screen, strain 972, OD600, 24 h, no modulator (AID 1090).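 Further: basal condition with compound alone and no growth modifier present; test concentration not given here.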 Particulars: S. pombe 972 growth, higher = more signal, called active from +8 up or from −8 down.
Assay [14] can be described thus: S. cerevisiae growth modulation with rapamycin, primary screen, strain BY4716, OD600, 96 h (AID 1091). Further: test concentration not given here. Particulars: higher = more signal, called active from +8 up or from −8 down.
For assay [15], the target named is Torsin-1A-interacting protein 2 (Homo sapiens) (UniProt Q8NFQ8). Briefly: LULL1 binders on small-molecule microarray, primary screen, cell lysate, human LULL1 lysate, 635/667 nm fluorescence (AID 1092).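 Further: probe is lysate of COS7 cells overexpressing human LULL1; score merges per-feature 667 nm fluorescence with signal-to-noise.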 Particulars: hLULL1 lysate binding, 635 nm fluorescence, higher = more signal.
Assay [16] is described as follows: E. coli growth modulation, two-sided OD650, primary screen, E. coli filamentation project, strain DRC41, 24 h (AID 1093).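 Further: MC1000 strain lacking acrAB efflux and sulA so SOS filamentation is blocked; test concentration not given here.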 Conditions: OD650, 24 h, higher = more signal, called active from +8 up or from −8 down.
Assay [17] is described as follows: small-molecule microarray binders of probe aLefty2, primary screen, biochemical, biotinylated probe, 635/667 nm fluorescence (AID 1094).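 Further: score merges spot fluorescence near 667 nm with spot signal-to-noise ratio.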 Particulars: higher = more signal.
For assay [18], the system named is Noggin (protein binding on small-molecule microarray). Briefly: Noggin binders on small-molecule microarray, primary screen, biochemical, 635/667 nm fluorescence (AID 1095).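 Further: score merges 667 nm feature fluorescence with signal to noise over triplicate slides.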 Conditions: 635 nm fluorescence, higher = more signal.
The target in assay [19] is Neurogenic locus notch homolog protein 3 (Homo sapiens) (UniProt Q9UM47). The assay is described as follows: NOTCH3 binders on small-molecule microarray, primary screen, biochemical, 635/667 nm fluorescence (AID 1096). Conditions: NOTCH3 binding, 635 nm fluorescence, higher = more signal.
Neurogenic locus notch homolog protein 3 (Homo sapiens), sequence (Q9UM47 whole entry, looked up): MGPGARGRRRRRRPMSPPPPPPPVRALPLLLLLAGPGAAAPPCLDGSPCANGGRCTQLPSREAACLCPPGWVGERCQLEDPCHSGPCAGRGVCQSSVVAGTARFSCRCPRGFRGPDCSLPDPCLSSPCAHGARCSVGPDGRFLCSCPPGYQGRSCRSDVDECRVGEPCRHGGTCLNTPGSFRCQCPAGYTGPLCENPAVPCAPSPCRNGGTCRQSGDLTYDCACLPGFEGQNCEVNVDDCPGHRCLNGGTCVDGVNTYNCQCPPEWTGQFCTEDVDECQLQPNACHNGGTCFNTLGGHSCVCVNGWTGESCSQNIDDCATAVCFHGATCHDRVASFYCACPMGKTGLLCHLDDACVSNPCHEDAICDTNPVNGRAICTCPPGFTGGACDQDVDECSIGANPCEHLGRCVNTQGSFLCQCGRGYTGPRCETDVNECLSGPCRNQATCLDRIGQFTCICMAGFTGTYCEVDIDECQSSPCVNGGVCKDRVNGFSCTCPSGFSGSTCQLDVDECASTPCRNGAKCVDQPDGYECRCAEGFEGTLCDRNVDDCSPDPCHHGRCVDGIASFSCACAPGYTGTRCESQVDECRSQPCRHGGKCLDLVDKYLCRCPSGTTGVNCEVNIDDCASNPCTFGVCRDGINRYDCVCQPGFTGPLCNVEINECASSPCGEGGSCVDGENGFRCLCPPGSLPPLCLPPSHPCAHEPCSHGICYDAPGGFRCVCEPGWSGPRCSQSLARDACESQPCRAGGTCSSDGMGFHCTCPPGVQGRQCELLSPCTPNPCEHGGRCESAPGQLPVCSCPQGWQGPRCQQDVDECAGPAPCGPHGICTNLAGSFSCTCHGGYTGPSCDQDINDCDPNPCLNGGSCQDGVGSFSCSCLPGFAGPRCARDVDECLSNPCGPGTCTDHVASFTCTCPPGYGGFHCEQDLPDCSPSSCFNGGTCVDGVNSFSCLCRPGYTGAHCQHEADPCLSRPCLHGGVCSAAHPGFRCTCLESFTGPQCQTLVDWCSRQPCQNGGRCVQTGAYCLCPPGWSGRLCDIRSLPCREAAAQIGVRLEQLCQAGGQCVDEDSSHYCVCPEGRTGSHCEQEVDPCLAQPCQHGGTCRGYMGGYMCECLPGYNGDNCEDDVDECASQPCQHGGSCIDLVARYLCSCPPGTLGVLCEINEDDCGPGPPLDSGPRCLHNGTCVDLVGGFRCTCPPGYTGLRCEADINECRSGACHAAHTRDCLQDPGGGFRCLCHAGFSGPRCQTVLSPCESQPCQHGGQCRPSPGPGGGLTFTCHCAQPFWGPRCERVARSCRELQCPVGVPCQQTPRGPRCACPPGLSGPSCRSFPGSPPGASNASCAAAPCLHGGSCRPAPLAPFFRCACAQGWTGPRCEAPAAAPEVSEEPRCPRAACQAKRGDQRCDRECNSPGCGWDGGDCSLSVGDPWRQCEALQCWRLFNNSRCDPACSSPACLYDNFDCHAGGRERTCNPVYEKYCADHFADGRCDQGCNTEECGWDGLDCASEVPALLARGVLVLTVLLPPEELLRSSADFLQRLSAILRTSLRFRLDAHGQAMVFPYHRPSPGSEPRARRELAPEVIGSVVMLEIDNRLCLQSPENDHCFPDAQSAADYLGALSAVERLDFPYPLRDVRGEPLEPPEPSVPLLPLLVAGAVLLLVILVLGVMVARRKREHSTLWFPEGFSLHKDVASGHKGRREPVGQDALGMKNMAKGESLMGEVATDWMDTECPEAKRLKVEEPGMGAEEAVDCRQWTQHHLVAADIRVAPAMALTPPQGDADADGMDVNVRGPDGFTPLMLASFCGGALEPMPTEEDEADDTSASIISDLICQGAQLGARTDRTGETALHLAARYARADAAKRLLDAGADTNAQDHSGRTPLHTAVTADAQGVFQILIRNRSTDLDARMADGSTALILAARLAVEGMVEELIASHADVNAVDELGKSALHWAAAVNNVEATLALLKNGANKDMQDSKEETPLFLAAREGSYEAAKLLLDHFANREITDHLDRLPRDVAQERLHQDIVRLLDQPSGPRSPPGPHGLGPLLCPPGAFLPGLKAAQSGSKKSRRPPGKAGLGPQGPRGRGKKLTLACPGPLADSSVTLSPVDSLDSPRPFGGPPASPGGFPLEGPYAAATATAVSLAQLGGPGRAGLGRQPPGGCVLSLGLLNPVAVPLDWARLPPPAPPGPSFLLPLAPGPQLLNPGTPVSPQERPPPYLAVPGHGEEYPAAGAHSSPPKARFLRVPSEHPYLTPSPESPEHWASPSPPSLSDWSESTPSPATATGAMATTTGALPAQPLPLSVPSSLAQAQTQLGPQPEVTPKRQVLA
The nature of assay [20]: small-molecule microarray binders of probe aEGFR, primary screen, biochemical, biotinylated probe, 635/667 nm fluorescence (AID 1097).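 Further: probe is a biotinylated anti-EGFR antibody binding compounds printed on slides; score combines fluorescence near 667 nm and signal to noise of each spot.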 Conditions: higher = more signal.

SMILES strings stand for the structures. Calls of active or inactive are those of the source.

On to `C=C(CCCC)/C(=C/C[C@@H](OC(=O)c1ccncc1)c1ccc(CO)o1)c1cc(C(=O)OC)ccc1OC`, for which the composite z-score in assay [1] is -0.489; in assay [2], 1.44; in [3], -0.0887; in [4], 0.318; in [5], 0.738; in [6], 1.52. Further, the composite z-score in assay [7] was 1.27; in assay [9] it was 0.448; in assay [10] it was 0.0722; in assay [11], 1.45; in assay [15], 2.3; in assay [17], -0.101. Further, the composite z-score in assay [18] turned out to be 0.752; in [19], 1.07; in assay [20], 0.107. Also, the z-score in assay [8] is -0.986 (inactive); in assay [12], -0.169 (inactive); in [13], -1.75 (inactive); in [14] it was -0.331 (inactive); in assay [16], 0.635 (inactive).

With `CC(C)(C)OC(=O)CC[C@]1(C(=O)NCC(O)CO)N=C(c2ccc(OCCCO)cc2)O[C@H]1c1ccccc1CN=[N+]=[N-]` (stereo not given in full), the composite z-score in assay [1] was found to be 1.32; in assay [2], 2.46; in [3], 0.314; in assay [4] it was 0.922; in assay [5] it was 1.68; in assay [6], 2.09. For the same molecule, the composite z-score in assay [7] is 0.722; in assay [9] it was 1.68; in assay [10], -0.0024; in assay [11], 1.06; in assay [15], 3.59; in assay [17], 0.716. Further, the composite z-score stood at 0.27 in assay [18], 1.08 in assay [19] and 0.61 in assay [20]. In addition, the z-score in assay [8] was 2.4 (inactive); in assay [12], -0.624 (inactive); in [13] it was -0.867 (inactive); in assay [14] it was -0.859 (inactive); in [16], 0.301 (inactive).

Consider `CC(C)C(=C=CC[C@H](O)c1ccccc1OCCO)CCO`, for which the composite z-score is 0.0409 in [1]; -0.0204 in assay [2]; -0.152 in [3]; 0.161 in assay [4]; -0.679 in assay [5]; 0.319 in assay [6]. Further, the composite z-score in assay [7] was 0.614; in assay [9] it was -0.0031; in assay [10] it was -0.0994; in assay [11] it was 1.35; in [15], 2.48; in assay [17], 0.0349. Besides, the figures for the composite z-score in assay [18], in assay [19] and in assay [20] were -0.143, -0.131 and -0.0915, respectively. Besides, the z-score in assay [8] was 0.129 (inactive); in assay [12], -0.655 (inactive); in assay [13], -0.39 (inactive); in [14] it was -0.236 (inactive); in [16], -0.105 (inactive).

As to `NC(=O)NCC#Cc1ccc2c(c1)[C@]1(C(=O)N2)[C@H](c2ccc(O)cc2)N2[C@H](c3ccccc3)[C@H](c3ccccc3)OC(=O)[C@H]2[C@@H]1C(=O)N1CCN(c2ncccn2)CC1`, the composite z-score in [1] came out at 0.687; in assay [2], 0.585; in assay [3] it was 0.0021; in assay [4], 0.516; in assay [5], 0.0269; in [6], 0.302. Further, the composite z-score is 0.562 in assay [7]; 0.38 in assay [9]; -0.191 in [10]; 1.01 in [11]; 1.45 in assay [15]; 0.28 in assay [17]. Also, the composite z-score in assay [18] was -0.228; in assay [19], -0.334; in assay [20], 0.0193. In addition, the z-score in [8] is -1.09 (inactive); in [12] it was 0.113 (inactive); in [13], -0.923 (inactive); in assay [14] it was 1.6 (inactive); in assay [16], 1.1 (inactive).

On to `O=C(N1CCCCC1)[C@]1(CCS(=O)(=O)c2ccccc2)N=C(c2ccc(OCCCO)cc2)O[C@@H]1c1ccccc1`, for which the composite z-score in [1] stood at 1.04; in [2], 0.815; in assay [3] it was 0.215; in assay [4] it was 0.803; in assay [5], 0.773; in assay [6], 1.49. Besides, the composite z-score in assay [7] amounted to 1.11; in assay [9], 0.636; in assay [10], 0.0623; in assay [11] it was 1.56; in assay [15], 2.4; in assay [17], 0.568. The figures for the composite z-score in assay [18], in [19] and in [20] were 0.115, 1.11 and 0.244, respectively. In addition, the z-score is -1.79 (inactive) in assay [8]; -0.503 (inactive) in [12]; -0.282 (inactive) in assay [13]; 5.25 (inactive) in [14]; -0.643 (inactive) in [16].

These data come from PubChem BioAssay.
